Source: PubChem
The list is not random: actives were taken first. Their share in the collection is about 3.2%.
PMP22 txn prim: modulates PMP22 transcription in S16 Schwann cells; S16 Pmp22-F2sN Schwann cells, FLuc/NLuc coincidence luminescence, 24 h; Potency, µM (top dose mostly 57.5 µM), usual class: inhibitors; 43,000 tested, 2% active; active means clear falling dose curves in both reporters; inconclusive means both reporters move, but less clearly or upward; inactive means either reporter flat; the % is the NLuc reporter signal
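Transcriptional readout in edited S16(c9) cells: two luciferases reported from the Pmp22 locus, measured in turn after 24 h compound incubation.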
p53null 39C tox: kills p53 null cells at the nonpermissive temperature. H1299 p53-null (neo) cells, 39C, ATPlite viability, 24 h. AID 904. Potency, µM (doses to about 46.1 µM), usual class: cytotoxic. 55,000 tested, 0.97% active; further: nearly all actives have a fitted effect of over 50% in size
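Following overnight plating at 37C (600 cells/well), H1299-neo or H1299-p53A138V cells are dosed up to 46 uM. Incubation lasts 24 hr at 39C before ATP detection.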
pS6 MEF inh: inhibitors of mTORC1 signaling in Tsc2-/- p53-/- MEF cells; Tsc2-/- p53-/- MEF, phospho-rpS6 immunofluorescence/PI, 24 h; Potency, µM (doses to about 38.3 µM), actives largely listed as inhibitors; 44,000 tested, 0.78% active; AID 493208; further: nearly all actives have a fitted effect of over 50% in size
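Immunofluorescence of rpS6 phosphorylation in Tsc2-/-, p53-/- MEFs after 24 h compound exposure, normalized to propidium iodide signal. Activity is expressed as % positive cells, thresholded with 7.5 nM rapamycin.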
S16 viability: cytotoxicity in S16 Pmp22-F2sN Schwann cells | 43,000 tested, 0.48% active | AID 1508642 | Potency, µM (highest dose often 57.5 µM), hits mostly cytotoxic | S16 Pmp22-F2sN Schwann cells viability, CellTiter-Glo, 24 h; further: nearly all actives have a fitted effect of over 65% in size
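Seed 500-1,000 S16 Pmp22-F2sN cells per well in phenol-red-free DMEM with 10% heat-inactivated FBS; pin-add 23 nL compound; incubate 24 h at 37C; add CellTiter-Glo, wait 15 min protected from light; read luminescence.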
p53null 32C kill: p53 null cell cytotoxicity, permissive temperature | H1299-neo p53 null cells, ATP luminescence, 24 h, 32C | Potency, µM (titrated, usually from 46.1 µM), actives largely listed as cytotoxic | 55,000 tested, 0.62% active; further: nearly all actives have a fitted effect of over 55% in size
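ATP-content luminescence in p53-null H1299-neo cells after 24 h compound exposure (up to 46 uM) at 32C permissive temperature; 0% and 100% killing set by DMSO and 100 uM tamoxifen; Hill-equation AC50.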
NLuc saturating: inhibits NanoLuc at saturating substrate, PMP22 counter-screen; shares compounds with PMP22 txn prim; Secreted NLuc enzyme (filtered S16 cell medium), Nano-Glo luminescence; Potency, µM (top dose mostly 57.5 µM), actives largely listed as inhibitors; 690 tested, 4% active; AID 1508638
NLuc Km ctr: inhibits NanoLuc under Km conditions, PMP22 counter-screen. AID 1508639. shares compounds with PMP22 txn prim. Potency, µM (highest dose often 57.5 µM), most hits filed as inhibitors. 690 tested, 5% active. secreted NLuc enzyme, coelenterazine luminescence, Km conditions
FLuc counter: counter-screen for PMP22 expression modulators: firefly luciferase inhibition; purified P. pyralis FLuc, luminescence, 10 min; 690 tested, under 10 active; AID 1508640; Potency, µM (highest dose often 57.5 µM), usual class: inhibitors; shares compounds with PMP22 txn prim
Target sequence (P08659 whole entry, looked up): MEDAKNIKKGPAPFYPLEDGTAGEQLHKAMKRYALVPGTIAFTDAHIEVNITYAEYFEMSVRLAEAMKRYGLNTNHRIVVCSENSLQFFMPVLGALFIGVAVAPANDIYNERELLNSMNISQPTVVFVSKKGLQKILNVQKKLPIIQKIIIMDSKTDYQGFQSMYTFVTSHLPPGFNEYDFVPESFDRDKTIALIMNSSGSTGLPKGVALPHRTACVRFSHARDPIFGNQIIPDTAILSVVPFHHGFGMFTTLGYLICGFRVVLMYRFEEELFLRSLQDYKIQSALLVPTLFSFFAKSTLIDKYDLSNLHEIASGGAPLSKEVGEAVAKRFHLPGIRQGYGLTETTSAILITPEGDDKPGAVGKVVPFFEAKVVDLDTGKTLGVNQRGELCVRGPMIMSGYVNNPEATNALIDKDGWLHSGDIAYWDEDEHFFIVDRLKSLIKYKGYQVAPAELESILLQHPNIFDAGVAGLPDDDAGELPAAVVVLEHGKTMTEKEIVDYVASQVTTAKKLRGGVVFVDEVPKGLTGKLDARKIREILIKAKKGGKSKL
S16 F2sN tox cnf: confirmation of cytotoxicity in S16 Pmp22-F2sN Schwann cells (luciferase reporters placed in the Pmp22 gene); shares compounds with PMP22 txn prim; S16 Schwann cells viability, CellTiter-Glo ATP luminescence, 24 h; Potency, µM (top dose mostly 57.5 µM), actives largely listed as cytotoxic; 690 tested, 7% active; AID 1508641
PMP22 txn cnf: PMP22 transcription modulation, confirmatory. shares compounds with PMP22 txn prim. S16 Schwann cells Pmp22-F2sN, dual luciferase, 24 h. Potency, µM (top dose mostly 57.5 µM), hits mostly inhibitors. 690 tested, 22% active; active means clear falling dose curves in both reporters; inconclusive means both reporters move, but less clearly or upward; inactive means either reporter flat; the % is the FLuc reporter signal
PMP22 prot conf: rat PMP22 protein level modulation, confirmatory; 95 tested, under 10 active; shares compounds with PMP22 txn prim; Potency, µM (top dose mostly 27.9 µM), usual class: inhibitors; S16 Schwann cells Pmp22-HiBiT, luminescence, 48 h
Target sequence (P25094 whole entry, looked up): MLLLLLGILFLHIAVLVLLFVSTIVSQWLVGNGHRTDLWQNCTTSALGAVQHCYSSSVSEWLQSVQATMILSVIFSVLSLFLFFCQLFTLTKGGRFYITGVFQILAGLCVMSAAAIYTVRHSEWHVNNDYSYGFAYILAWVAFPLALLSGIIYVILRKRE
Hits are given with their value; n = inactive; u = inconclusive; x = no result given; [ ] = dose if it differs, or a comment. Unless noted, the call rests on the fitted dose curve; in most records, active means well fitted curve in the direction sought with a large enough effect; inconclusive means small, poorly fitted or top-dose-only effect, or another doubt; inactive means no such curve, though single readings can be large; an effect the other way counts as inactive or inconclusive.

SMILES	PMP22 txn prim	p53null 39C tox	pS6 MEF inh	S16 viability	p53null 32C kill	NLuc saturating	NLuc Km ctr	FLuc counter	S16 F2sN tox cnf	PMP22 txn cnf	others
CCCN1CCN(c2ncnc3sc(C(=O)Nc4ccc(C(C)C)cc4)c(C)c23)CC1	u	n	u	u	n	x	x	x	x	x
Cc1cc(Nc2sc(C(=O)c3ccc(F)cc3)c(N)c2C(=O)Nc2ccc(F)cc2)ccc1Cl	6.3µM	n	n	u	n	n	u	n	u	6.1µM
CCOc1ccc(Nc2nc3c(S(=O)(=O)c4ccc(CC)cc4)nnn3c3ccc(Cl)cc23)cc1	7.9µM	n	n	n	n	n	n	n	n	u
CCOCCCn1c(=N)c(C(=O)NC(C)c2ccccc2)cc2c(=O)n3cccc(C)c3nc21 (configuration not stated)	15µM	n	u	u	n	n	n	n	n	u
CCOc1ccccc1NC(=O)c1c(NC(=O)COc2ccc(Cl)cc2)sc2c1CCCCC2	n	n	n	n	n	x	x	x	x	x
O=C(CN1C(=O)C2(SCC(=O)N2c2ccc(F)c(F)c2)c2ccccc21)Nc1cccc(Cl)c1 (configuration not stated)	u	n	n	u	n	x	x	x	x	x
CCN(CCCNC(=O)c1cc(Nc2ccc(OC)cc2OC)nc2ccccc12)c1cccc(C)c1	15µM	n	n	n	n	n	n	n	n	n
COc1ccc(N2CCN(CCCNC(=O)Nc3ccccc3Cl)CC2)cc1	n	n	n	n	n	x	x	x	x	x
O=C(Nc1cccnc1)c1cccnc1	x	n	x	x	n	x	x	x	x	x
CCc1ccc(Nc2nc3c(S(=O)(=O)c4ccc(C)cc4)nnn3c3ccsc23)cc1	5.8µM	n	n	n	n	n	u	n	u	n
COc1ccc(N2CCN(C(=O)Cc3coc4ccc(C)cc34)CC2)cc1	n	n	n	n	n	x	x	x	x	x
CCOc1ccc(CN2CCc3nc(N4CCN(c5ccccc5OC)CC4)ncc3C2)cc1OC	17µM	n	n	n	n	n	n	n	n	n
Cc1noc(/C=C/c2ccco2)c1S(=O)(=O)N1CCC(C(=O)Nc2ccc(F)c(Cl)c2)CC1	12µM	n	n	u	n	n	n	n	n	n
Cc1ccc(S(=O)(=O)c2nnn3c2nc(NC2CCCCCC2)c2sccc23)cc1C	20µM	n	n	n	n	u	n	n	n	16µM	PMP22 prot conf=u
O=C(CCSCCc1ccccn1)Nc1cc(F)ccc1F	u	n	n	n	n	x	x	x	x	x
COc1cc(OC)c(OC)cc1CN1CCc2nc(N3CCN(c4ccccc4F)CC3)ncc2C1	u	n	n	n	n	n	n	n	n	u
Cc1ccc(CNC(=O)c2nc(SCc3ccc(C)cc3)ncc2Cl)cc1	u	n	n	n	n	x	x	x	x	x
CCOc1ccc(CNS(=O)(=O)c2cc3c(cc2C)NC(=O)CO3)cc1OC	n	n	n	n	n	x	x	x	x	x
CC(=O)Nc1cc(NC(C)=O)cc(-c2nc3ccccc3[nH]2)c1	7.27µM	n	n	u	n	u	u	n	n	n
CCC(=O)NC(c1ccccc1OC)c1ccc2cccnc2c1O (configuration not stated)	x	u	x	x	n	x	x	x	x	x
O=C(CSc1nnc2[nH]c(=O)cc(-c3ccccc3)n12)Nc1ccccc1C(F)(F)F	n	u	n	n	u	x	x	x	x	x
O=C(NCc1ccc(Cl)cc1)C(=O)Nc1cccc(Br)c1	16µM	n	n	n	n	n	n	n	u	u
COc1ccc(C2N=C(N)Nc3nc4ccccc4n32)cc1 (configuration not stated)	n	n	n	n	n	x	x	x	x	x
O=C(NCCCN1CCN(c2ccc(F)cc2)CC1)Nc1ccccc1Cl	13µM	n	n	n	n	u	n	n	u	n
Cc1ccc(S(=O)(=O)Nc2cc3c(cc2N2CCOCC2)n(C)c(=O)n3C)c(C)c1	15µM	n	n	u	n	n	n	n	n	n
SMILES	PMP22 txn prim	p53null 39C tox	pS6 MEF inh	S16 viability	p53null 32C kill	NLuc saturating	NLuc Km ctr	FLuc counter	S16 F2sN tox cnf	PMP22 txn cnf	others
O=C(Nc1ccc(Br)cc1)c1ccc(F)c(S(=O)(=O)NC2CCCCCC2)c1	u	n	n	u	n	x	x	x	x	x
O=C(NCCS(=O)(=O)N1CCN(c2ccc(F)cc2)CC1)C1CC(=O)N(c2ccc(F)cc2)C1 (configuration not stated)	n	n	n	n	n	x	x	x	x	x
Cc1ccc(CS(=O)(=O)c2ncc(Cl)c(C(=O)Nc3nc4ccc(F)cc4s3)n2)cc1	5.4µM	u	n	u	n	n	u	n	u	16µM	PMP22 prot conf=u
O=C(NCCc1ccccc1)c1ccc(Cn2c(=O)c3cccn3c3cccnc32)cc1	n	n	n	n	n	x	x	x	x	x
Cn1cc(CN(C(=O)Nc2ccccc2)C2CCCCC2)c2ccccc21	9.5µM	u	n	u	n	u	u	n	n	u
Cc1cccc(NC(=O)CSc2nccn2-c2cccc(Cl)c2)c1C	n	n	n	n	n	x	x	x	x	x
COc1ccc(OC)c(CNC(=O)c2c(C)oc3ncn(CC(C)C)c(=O)c23)c1	10µM	n	n	u	n	u	u	n	n	u
Cc1cccc(N2CCN(C(=O)C3CCCN(S(=O)(=O)c4ccc5c(c4)oc(=O)n5C)C3)CC2)c1C (configuration not stated)	11.2µM	n	n	n	n	n	n	n	n	u	PMP22 prot conf=u
CC1CCCCC1NC(=O)CCn1c(=O)oc2ccccc21 (configuration not stated)	x	n	x	x	n	x	x	x	x	x
